# According to PubChem BioAssay (NCI):
# Compounds without any hit were thinned out: in the full panel of roughly 83,000, 20% have a hit.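 Results are percent growth after 48 hours of single-concentration exposure. 100 means growth as in untreated cells, lower positive values show inhibition; negative values down to -100 show cell death.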 Unmarked numbers belong to inactive results. Activity calls are given as the source filed them.
# Tested on: HCT-116 colon
# Assay: NCI-60 one-dose screen, 48 h (100 = growth as untreated, 0 = no growth, -100 = all killed)
# Conditions: 10 µM unless noted
# Method: Growth inhibition of the HCT-116 human tumor cell line is measured as a screen for anti-cancer activity. Cells are grown in 96 well plates and exposed to the test compound for 48 hours. Compounds are tested at a single concentration, which is 10^-5 M for most compounds. The reported endpoint is percent growth (GI% or GIPRCNT), where numbers from 0 - 100% represent growth inhibition, and numbers from -100% - 0 represent cell death. For example, a value of 40 represents 60% growth inhibition. A value of 0 means no net growth occurred over the course of the experiment. A value of -40 indicates 40% of cells at the beginning of the experiment died by the end of the experiment. A value of -100 means all cells are dead at the end of the experiment.
# NCI-60 Human Tumor Cell Lines Screen was performed using the standard one-dose NCI protocol, which is described in more detail at https://dtp.cancer.gov/discovery_development/nci-60/default.htm.
# Compounds with GIPRCNT values below 10 were considered active. Activity score was based on GIPRCNT using the following formula: […]
# Score is 0 for GIPRCNT values of 100 or above, 50 for GIPRCNT values of 0, and 100 for GIPRCNT values of -100.
row,Structure (SMILES),growth
1,CSc1ccc(Cl)c(C(=O)Nc2sccc2C(N)=O)c1,109%
2,C=CCN1C(=O)[C@]2(SC1=S)[C@H](c1cccc(Cl)c1)CN(C)[C@]21C(=O)NC2C=CC(Cl)=C[C@H]21 (stereo not given in full),33.4%
3,COc1ccc(-c2cc(-c3ccc(Nc4nc(Nc5ccccc5)nc(Nc5ccc(Cl)cc5)n4)cc3)nc(N)c2C#N)cc1,-88.5% (active)
4,C[C@@H]1CC[C@@H]2[C@@H]1[C@H](OC(=O)/C=C/c1ccccc1)[C@]1(CCCOCCOCCOCCOC(=O)CCCC[C@@H]3SC[C@@H]4NC(=O)N[C@@H]43)C[C@@H](OC(=O)CO)[C@@]2(C)O1,92.7%
5,O=C1CSC(c2ccccc2O)N1c1nnc(Cn2cnnc2)o1 (stereo not given),88.6%
6,Cl.[Pt].[c-]1ccccc1-c1ccccn1.c1ccc(P(c2ccccc2)C([PH+](c2ccccc2)c2ccccc2)[PH+](c2ccccc2)c2ccccc2)cc1,7.37% (active)
7,O=C1/C(=C/c2ccccc2[N+](=O)[O-])COc2ccc(O)c(O)c21,-15.4% (active)
8,C=C1c2c(C)nn(-c3ccc(O)cc3)c2N(C)C23C[C@@H]1C1(C)c4c(C)nn(-c5ccc(O)cc5)c4N(C)C(C)(C[C@H]12)C3 (stereo not given in full),8.9% (active)
9,CCCCCCCC/C=C\CCCCCCCC(=O)Oc1cccc2cccnc12,32.2%
10,Cc1[nH]c(-c2nc3ccccc3[nH]2)c(C)c1C(=O)N1CCOCC1,101%
11,O=c1ccn(C2OC(F)(CO)C(O)C2F)c(=O)[nH]1 (stereo not given),104%
12,CCOc1ccc(S(=O)(=O)c2ccc(C)cc2)c2c1no[n+]2[O-],80.4%
13,CC(C)c1ccc(NC(=O)Cc2ccc(Nc3ncnc4cc(-c5cnn(CCN(C)C)c5)ccc34)cc2)cc1,-19.7% [30 µM] (active)
14,CCC(O)(C(c1ccccc1)c1ccccn1)C(c1ccccc1)c1ccccn1 (stereo not given),99.4%
15,CN(C)c1cnccn1,97.3%
16,Cc1cc(-c2ccccc2)cc(SC#N)[n+]1[O-],36%
17,O=C1c2cccc3c(-c4ccc(-c5nc6c7ccccc7c7ccccc7c6[nH]5)cc4)ccc(c23)C(=O)N1CCN1CCNCC1,-12.3% (active)
18,CC(=O)c1sc(-c2ccccc2)cc1N,98.8%
19,CN(C)c1ccc(/C=C2\C=C(c3ccccc3)N(CCc3ccccc3)C2=O)cc1,42.2%
20,N#Cc1cnn2c(-c3ccc(Cl)cc3)nc(NCCc3ccccc3)nc12,81.5%

row,Structure (SMILES),growth
1,N#Cc1c(N)nc2c(nnn2-c2cccc(Br)c2)c1N,91.3%
2,CCNCCNc1cc(C2CCCC2)c(C#N)c2nc3ccccc3n12,1.61% (active)
3,Nc1ccc(-c2cc3c(Nc4ccc(OCc5cccc(F)c5)c(Cl)c4)ncnc3s2)cc1,50.7%
4,COc1ccc2c(c1)/C(=C\c1sc(=S)[nH]c1O)C(C(=O)O)=N2,99.6%
5,C[C@H]1[C@H]2C3=CC[C@@H]4[C@@]5(C)C/C(=C/c6ccncc6)C(=O)C(C)(C)[C@@H]5CC[C@@]4(C)[C@]3(C)CC[C@@]2(C(=O)N2CCN(C)CC2)CC[C@@H]1C,55.4%
6,COc1ccc(-n2sc(=O)n(Cc3ccc(COC(=O)C(C)c4ccc(CC(C)C)cc4)cc3)c2=O)cc1 (stereo not given),-31.9% (active)
7,Cc1cc(-c2ccc(N(C)C)cc2)c2sc(=O)[nH]c2n1,50.1%
8,CCn1nc(C#Cc2c(C)ccc3c(Nc4ccc(Cl)cc4)nccc23)c2c(N)ncnc21,6.73% (active)
9,O=C(CCc1nc(-c2cccc(Cl)c2)no1)Nc1ccccn1,99.1%
10,CN(C)CN1CCN(c2ccc3nc(-c4ccc5nc(-c6ccc(C(F)(F)F)cc6)[nH]c5c4)[nH]c3c2)CC1,23.8%
11,COC(=O)CCCNC(=O)C(=O)c1c(O)c(O)c(C(C)C)c2cc(C)c(-c3c(C)cc4c(C(C)C)c(O)c(O)c(C(=O)C(=O)NCCCC(=O)OC)c4c3O)c(O)c12,-30.9% (active)
12,Cc1ccc(NC(=O)C(Cl)Cl)cc1,96.5%
13,O=C(CCCCCCCn1cc(-c2cccnc2)nn1)Nc1ccccc1-c1ccccc1,0.699% (active)
14,COc1ccc(/C=C2\C=C(c3ccccc3)N(CCc3ccccc3)C2=O)cc1OC,32.8%
15,COc1ccc(/C=C2\COc3ccc(O)cc3C2=O)c(OC)c1,61.9%
16,Nc1c(C(=O)Nc2ccccc2)sc2nc3c(cc12)CCCCCC3,2.39% (active)
17,COc1ccccc1C(=O)NC(=S)Nc1ccc(-c2nc3ccccc3[nH]2)cc1,13.8%
18,C=C1C(=O)O[C@H]2[C@H]1CC/C(COC(=O)/C=C\C(=O)NCc1ccc(Cn3c(=O)sn(-c4ccc(Cl)cc4)c3=O)cc1)=C\CC[C@@]1(C)O[C@@H]21,-66% (active)
19,COc1cc(-c2ccc(-c3ccc(C(=N)N)nc3)s2)cc(OC)c1OC,0.952% (active)
20,Cc1nc(Nc2ccc(NC(=S)Nc3ccccc3)cc2)nc2nc(Nc3ccc(S(=O)(=O)O)cc3)[nH]c(=O)c12,103%
